For 31 molecules, inhibition results are on record in PubChem BioAssay AID619 (University of Pittsburgh Molecular Library Screening Center, 2007).

Each structure is given as a SMILES string. In all, about 97,000 compounds went through this assay and about 520 (0.54%) were called active. This is one part of a sample in which actives are shown more often than they occur. Unmarked numbers belong to inactive results.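 Rule for the calls: active = inhibition of 50% or more in the single-concentration screen; inactive = inhibition below 50%.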

Sequence of Serine/threonine-protein kinase PLK1 (Homo sapiens) (P53350 whole entry, looked up): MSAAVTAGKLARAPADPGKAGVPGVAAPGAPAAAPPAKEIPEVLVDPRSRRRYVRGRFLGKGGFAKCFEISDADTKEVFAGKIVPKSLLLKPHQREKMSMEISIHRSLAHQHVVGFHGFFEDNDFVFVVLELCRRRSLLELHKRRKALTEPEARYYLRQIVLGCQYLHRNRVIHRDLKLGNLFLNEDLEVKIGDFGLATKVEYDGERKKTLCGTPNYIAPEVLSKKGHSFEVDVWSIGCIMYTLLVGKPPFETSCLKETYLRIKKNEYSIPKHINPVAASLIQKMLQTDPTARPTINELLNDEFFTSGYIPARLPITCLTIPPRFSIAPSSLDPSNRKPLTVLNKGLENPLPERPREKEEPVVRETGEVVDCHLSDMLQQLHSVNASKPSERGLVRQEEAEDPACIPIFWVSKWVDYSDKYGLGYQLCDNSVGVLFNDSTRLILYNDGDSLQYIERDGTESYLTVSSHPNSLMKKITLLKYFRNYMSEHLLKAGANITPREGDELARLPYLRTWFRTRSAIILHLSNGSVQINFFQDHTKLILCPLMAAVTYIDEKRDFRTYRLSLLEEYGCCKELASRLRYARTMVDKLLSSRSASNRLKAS

This experiment addresses Serine/threonine-protein kinase PLK1 (Homo sapiens) (UniProt P53350). Kind of experiment: human PLK1 kinase inhibitors, primary screen, biochemical, TR-FRET (AID 619).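 Note: 0% = DMSO max control and 100% = H-89 dihydrochloride min control.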 To be noted: recombinant PLK1 kinase, TR-FRET peptide phosphorylation; at 10 µM; hits give high values.
For orientation: inhibition means the drop in the measured response relative to a control, in per cent. Regarding `O=C1c2ccccc2C(Nc2ccc3c(c2)OCCO3)N1Cc1ccco1` (stereo unspecified), the inhibition is -13.3%. For `COc1ccc(CN(Cc2ccco2)S(=O)(=O)c2ccc(S(=O)(=O)N3CCCC3)cc2)cc1`, the inhibition was -1.36%. `COc1ccc(C2=NOC3(CC(=O)N(c4ccc(Cl)cc4)C3=O)C2)c(OC)c1` (stereo unspecified): the inhibition was -9.65%.

Take `O=C(c1cccc(F)c1)N1CCC(O)(c2cccnc2)CC1`: the inhibition is -11.3%. For the molecule `CCCc1nnc(NC(=O)CN2C(=O)c3ccccc3S2(=O)=O)s1`, the inhibition is -11%.

As for `Cc1ccc(S(=O)(=O)NCC(C)NS(C)(=O)=O)cc1` (stereo unspecified), the inhibition was -7.03%. As for `COc1ccc(C2CC(c3ccc(C)cc3)Nc3nc(N)nn32)cc1` (stereo unspecified), the figure is -3.47%; as for `CCN1CCN(C(=O)C2(NC(=O)Nc3cccc(F)c3)CCCCC2)CC1`, -9.1%; as for `Cc1ccc(-c2nc(CS(=O)CC(=O)NC3CCCC3)c(C)o2)cc1` (stereo unspecified), 62.6% (active). For the molecule `COc1ccc(-c2nc(CS(=O)CC(=O)N3CCc4ccccc4C3)c(C)o2)cc1` (stereo unspecified), the inhibition was -0.36%. Consider `CCN(CC)CCNc1ccc(Cl)cc1[N+](=O)[O-]`, for which the inhibition is -12.3%. As to `CCOC(=O)c1ccc2c(c1)nc(SCC(=O)NC(C)C)n2CC`, the inhibition was -12.9%. As to `CC(c1ccccc1)n1c(NCCCn2ccnc2)nc2c1c(=O)[nH]c(=O)n2C` (stereo unspecified), the inhibition is -13.2%. In the case of `COc1ccc(C(C(=O)NCc2ccccc2)N(Cc2cccs2)C(=O)c2cnccn2)cc1` (stereo unspecified), the inhibition was -8.73%.

As to `Cc1noc(C)c1COC(=O)c1cc2ccccc2cc1O`, the inhibition is -5.75%. As for `O=C(Cn1cncn1)N/N=C/c1c2ccccc2cc2ccccc12`, the inhibition is -1.05%. Regarding `COC(=O)C1C(=O)NCC1c1ccc(C)cc1` (stereo unspecified), the inhibition was -7.84%.

`Cc1ccc(S(=O)(=O)N(C)CC(=O)NC2CCCC2)cc1`: the inhibition is -5.15%. For `Cc1ccc(NC(=S)Nc2ncccc2C)c(C)c1`, the inhibition is -6.19%. With `CCCOn1c(-n2nc(C)cc2C)nc2ccccc2c1=O`, the inhibition was -12.7%. In the case of `CC1=CC(=O)C=CC1(C)C(Cl)(Cl)Cl` (stereo unspecified), the inhibition is -6.25%.

In the case of `Cn1nc(C(F)(F)F)c(C(=O)Nc2cccc(C(F)(F)F)c2)c1SCc1ccc(Cl)cc1`, the inhibition is -9.84%. Turning to `Cn1c(=O)[nH]c(=O)c2c1nc(NCCCn1ccnc1)n2Cc1cccc(Br)c1`, the inhibition is 51.2% (active).

As to `CC1Cc2ccccc2N1C(=O)c1cc2sccc2n1Cc1ccccc1` (stereo unspecified), the inhibition was -10.7%.

As to `CCc1ccccc1NC(=O)c1cccs1`, the inhibition is -6.58%. With `COc1cc(OC)cc(-c2cc3nc(C4CCN(C(=O)OC(C)(C)C)CC4)cc(=O)n3[nH]2)c1`, the inhibition was -8.81%.

As for `Cc1ccc(-c2nc(CS(=O)CC(=O)N3CCN(c4ncccn4)CC3)c(C)o2)cc1` (stereo unspecified), the inhibition is 68.5% (active). `Cc1cc(C)c2c3c(sc2n1)C(c1ccccc1)C(C#N)=C(N)O3` (stereo unspecified): the inhibition was -9.36%. For `O=C(/C=C/Nc1ccccc1OC(F)(F)F)C(F)(F)F`, the inhibition is -3.23%. As to `CC(Oc1ccc(F)cc1F)C(=O)/C=C/N(C)C` (stereo unspecified), the inhibition was 0.09%.

In the case of `CN1CCN(c2ccc(NC(=O)COc3ccc(Cl)cc3Cl)cc2)CC1`, the inhibition is 3%.
